This passage reports binding signal results from publication PMC11006913.

Substitutions are numbered along the chain they refer to.

Holding throughout (experiment): PBM; 200 nM protein, PBS
What all share (details): dsDNA, one strand shown

In assay [1] the target is HOXA4 (Homo sapiens, UniProt Q00056 201-287, W262R).
For assay [2], the target named is HOXA4 (Homo sapiens, UniProt Q00056 201-287, R217L).
Assay [3] addresses ALX3 (Homo sapiens, UniProt O95076 139-225, N203Q).
In assay [4] the target is HOXA4 (Homo sapiens, UniProt Q00056 201-287).
In assay [5] the target is ALX3 (Homo sapiens, UniProt O95076 139-225).
Assay [6] concerns the target ALX3 (Homo sapiens, UniProt O95076 139-225, L168Q).
For assay [7], the target named is ALX3 (Homo sapiens, UniProt O95076 139-225, L168V).
The target of assay [8] is HOXA4 (Homo sapiens, UniProt Q00056 201-287, W262F).
Assay [9] deals with ALX3 (Homo sapiens, UniProt O95076 139-225, N203S).
The target of assay [10] is HOXD13 (Homo sapiens, UniProt P35453 263-343, T313R).
The target of assay [11] is HOXD13 (Homo sapiens, UniProt P35453 263-343).
The target in assay [12] is HOXD13 (Homo sapiens, UniProt P35453 263-343, T313A).
Assay [13] addresses HOXA2 (Homo sapiens, UniProt O43364 129-215, R185K).
The target in assay [14] is MSX2 (Homo sapiens, UniProt P35548 130-214, R199I).
For assay [15], the target named is MSX2 (Homo sapiens, UniProt P35548 130-214).
Assay [16] addresses MSX2 (Homo sapiens, UniProt P35548 130-214, F161Y).
The target in assay [17] is T1, NKX2-6 (Homo sapiens, UniProt A6NCS4 118-204, R150C).
T1 sequence: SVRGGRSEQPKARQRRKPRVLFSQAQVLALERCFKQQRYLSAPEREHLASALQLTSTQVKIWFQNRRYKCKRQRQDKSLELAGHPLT

Assay [18] has as its target T2, NKX2-6 (Homo sapiens, UniProt A6NCS4 118-204).
T2 sequence: T1 sequence with C33R

Assay [19] concerns the target T3, NKX2-6 (Homo sapiens, UniProt A6NCS4 118-204, F151L).
T3 sequence: T1 sequence with C33R, F34L

The target in assay [20] is HOXA2 (Homo sapiens, UniProt O43364 129-215, R185T).
The target of assay [21] is VAX1 (Homo sapiens, UniProt Q5SQQ9 86-172).
In assay [22] the target is VAX1 (Homo sapiens, UniProt Q5SQQ9 86-172, T142I).
Assay [23] addresses HOXA2 (Homo sapiens, UniProt O43364 129-215, Y150S).
Assay [24] addresses HOXA2 (Homo sapiens, UniProt O43364 129-215).
The target of assay [25] is VAX1 (Homo sapiens, UniProt Q5SQQ9 86-172, K157R).
In assay [26] the target is HOXB6 (Homo sapiens, UniProt P17509 132-218, K202E).
Assay [27] concerns the target HOXB6 (Homo sapiens, UniProt P17509 132-218).

Sequence of HOXA4 (Homo sapiens, UniProt Q00056 201-287, W262R) (Q00056 201-287 W262R): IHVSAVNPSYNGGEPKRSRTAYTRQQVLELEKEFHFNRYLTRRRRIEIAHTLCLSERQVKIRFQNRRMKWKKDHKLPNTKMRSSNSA
Sequence of HOXA4 (Homo sapiens, UniProt Q00056 201-287) (Q00056 201-287): as the sequence (Q00056 201-287 W262R) above, with R62W counted along it
Sequence of HOXA4 (Homo sapiens, UniProt Q00056 201-287, W262F) (Q00056 201-287 W262F): as the sequence (Q00056 201-287 W262R) above, with R62F counted along it
Sequence of ALX3 (Homo sapiens, UniProt O95076 139-225, N203S) (O95076 139-225 N203S): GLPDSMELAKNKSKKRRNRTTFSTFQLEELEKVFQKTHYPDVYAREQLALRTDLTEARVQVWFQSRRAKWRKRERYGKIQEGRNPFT
Sequence of HOXA4 (Homo sapiens, UniProt Q00056 201-287, R217L) (Q00056 201-287 R217L): as the sequence (Q00056 201-287 W262R) above, with R17L, R62W counted along it
Sequence of ALX3 (Homo sapiens, UniProt O95076 139-225, N203Q) (O95076 139-225 N203Q): as the sequence (O95076 139-225 N203S) above, with S65Q counted along it
Sequence of HOXA2 (Homo sapiens, UniProt O43364 129-215, R185K) (O43364 129-215 R185K): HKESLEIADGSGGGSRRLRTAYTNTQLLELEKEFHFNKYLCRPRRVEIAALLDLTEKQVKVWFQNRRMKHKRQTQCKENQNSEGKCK
Sequence of ALX3 (Homo sapiens, UniProt O95076 139-225, L168V) (O95076 139-225 L168V): as the sequence (O95076 139-225 N203S) above, with L30V, S65N counted along it
Sequence of ALX3 (Homo sapiens, UniProt O95076 139-225, L168Q) (O95076 139-225 L168Q): as the sequence (O95076 139-225 N203S) above, with L30Q, S65N counted along it
Sequence of ALX3 (Homo sapiens, UniProt O95076 139-225) (O95076 139-225): as the sequence (O95076 139-225 N203S) above, with S65N counted along it
Sequence of VAX1 (Homo sapiens, UniProt Q5SQQ9 86-172, T142I) (Q5SQQ9 86-172 T142I): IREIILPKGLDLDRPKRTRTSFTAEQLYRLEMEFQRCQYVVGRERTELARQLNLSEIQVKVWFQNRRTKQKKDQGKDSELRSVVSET
Sequence of MSX2 (Homo sapiens, UniProt P35548 130-214, F161Y) (P35548 130-214 F161Y): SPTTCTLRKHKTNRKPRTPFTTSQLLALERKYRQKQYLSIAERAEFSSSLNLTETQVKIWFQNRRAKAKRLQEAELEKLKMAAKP
Sequence of HOXD13 (Homo sapiens, UniProt P35453 263-343) (P35453 263-343): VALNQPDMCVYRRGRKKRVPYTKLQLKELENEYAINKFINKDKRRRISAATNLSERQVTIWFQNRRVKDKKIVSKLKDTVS
Sequence of HOXA2 (Homo sapiens, UniProt O43364 129-215, Y150S) (O43364 129-215 Y150S): as the sequence (O43364 129-215 R185K) above, with Y22S, K57R counted along it
Sequence of HOXD13 (Homo sapiens, UniProt P35453 263-343, T313A) (P35453 263-343 T313A): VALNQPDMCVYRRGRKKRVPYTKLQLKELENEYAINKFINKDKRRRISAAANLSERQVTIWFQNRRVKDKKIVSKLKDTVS
Sequence of HOXB6 (Homo sapiens, UniProt P17509 132-218) (P17509 132-218): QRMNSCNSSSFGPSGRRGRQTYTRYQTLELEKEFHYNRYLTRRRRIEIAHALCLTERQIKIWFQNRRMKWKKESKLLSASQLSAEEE
Sequence of VAX1 (Homo sapiens, UniProt Q5SQQ9 86-172, K157R) (Q5SQQ9 86-172 K157R): as the sequence (Q5SQQ9 86-172 T142I) above, with I57T, K72R counted along it
Sequence of MSX2 (Homo sapiens, UniProt P35548 130-214, R199I) (P35548 130-214 R199I): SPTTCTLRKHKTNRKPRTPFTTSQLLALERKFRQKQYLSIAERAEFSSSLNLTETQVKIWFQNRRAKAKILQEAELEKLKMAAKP
Sequence of VAX1 (Homo sapiens, UniProt Q5SQQ9 86-172) (Q5SQQ9 86-172): as the sequence (Q5SQQ9 86-172 T142I) above, with I57T counted along it
Sequence of HOXB6 (Homo sapiens, UniProt P17509 132-218, K202E) (P17509 132-218 K202E): as the sequence (P17509 132-218) above, with K71E counted along it
Sequence of HOXA2 (Homo sapiens, UniProt O43364 129-215) (O43364 129-215): as the sequence (O43364 129-215 R185K) above, with K57R counted along it
Sequence of HOXA2 (Homo sapiens, UniProt O43364 129-215, R185T) (O43364 129-215 R185T): as the sequence (O43364 129-215 R185K) above, with K57T counted along it
Sequence of HOXD13 (Homo sapiens, UniProt P35453 263-343, T313R) (P35453 263-343 T313R): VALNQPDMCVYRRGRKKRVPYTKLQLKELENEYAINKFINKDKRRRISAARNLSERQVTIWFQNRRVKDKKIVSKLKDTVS
Sequence of MSX2 (Homo sapiens, UniProt P35548 130-214) (P35548 130-214): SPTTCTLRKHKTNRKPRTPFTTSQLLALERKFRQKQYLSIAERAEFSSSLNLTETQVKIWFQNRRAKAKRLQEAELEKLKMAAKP

With CCGGCTCC, the binding signal in the assay with HOXA4 [1] is 9.74 upbm affinity estimate (log intensity, higher = more binding, comparable within an allelic series); with HOXA4 [2], 9.52 upbm affinity estimate (log intensity, higher = more binding, comparable within an allelic series); with ALX3 [3], 7.7 upbm affinity estimate (log intensity, higher = more binding, comparable within an allelic series); with HOXA4 [4] it was 9.48 upbm affinity estimate (log intensity, higher = more binding, comparable within an allelic series); with ALX3 [5], 7.5 upbm affinity estimate (log intensity, higher = more binding, comparable within an allelic series); with ALX3 [6], 7.65 upbm affinity estimate (log intensity, higher = more binding, comparable within an allelic series). Also, the binding signal is 7.64 upbm affinity estimate (log intensity, higher = more binding, comparable within an allelic series) with ALX3 [7]; 9.75 upbm affinity estimate (log intensity, higher = more binding, comparable within an allelic series) with HOXA4 [8]; 7.7 upbm affinity estimate (log intensity, higher = more binding, comparable within an allelic series) in the assay with ALX3 [9].
CCCCAAGG: the binding signal with HOXA4 [1] is 9.82 upbm affinity estimate (log intensity, higher = more binding, comparable within an allelic series); with HOXA4 [2], 9.69 upbm affinity estimate (log intensity, higher = more binding, comparable within an allelic series); with HOXD13 [10] it was 9.45 upbm affinity estimate (log intensity, higher = more binding, comparable within an allelic series); in the assay with HOXD13 [11], 9.55 upbm affinity estimate (log intensity, higher = more binding, comparable within an allelic series); with HOXA4 [4], 9.65 upbm affinity estimate (log intensity, higher = more binding, comparable within an allelic series); with HOXD13 [12], 9.53 upbm affinity estimate (log intensity, higher = more binding, comparable within an allelic series). The binding signal in the assay with HOXA4 [8] was 9.86 upbm affinity estimate (log intensity, higher = more binding, comparable within an allelic series).
As for CATTAATC, the binding signal is 10.5 upbm affinity estimate (log intensity, higher = more binding, comparable within an allelic series) in the assay with HOXA4 [1]; 11.9 upbm affinity estimate (log intensity, higher = more binding, comparable within an allelic series) with HOXA4 [2]; 13.2 upbm affinity estimate (log intensity, higher = more binding, comparable within an allelic series) in the assay with HOXA2 [13]; 13.6 upbm affinity estimate (log intensity, higher = more binding, comparable within an allelic series) with HOXA4 [4]; 11.3 upbm affinity estimate (log intensity, higher = more binding, comparable within an allelic series) with HOXA4 [8].
As for CCACGCCC, the binding signal is 9.84 upbm affinity estimate (log intensity, higher = more binding, comparable within an allelic series) with HOXA4 [1]; 9.85 upbm affinity estimate (log intensity, higher = more binding, comparable within an allelic series) with HOXA4 [2]; 9.64 upbm affinity estimate (log intensity, higher = more binding, comparable within an allelic series) with HOXA4 [4]; 9.99 upbm affinity estimate (log intensity, higher = more binding, comparable within an allelic series) in the assay with HOXA4 [8].
On to AACTAATA, for which the binding signal with HOXA4 [1] was 10.5 upbm affinity estimate (log intensity, higher = more binding, comparable within an allelic series); in the assay with HOXA4 [2] it was 11.2 upbm affinity estimate (log intensity, higher = more binding, comparable within an allelic series); with ALX3 [3] it was 8.57 upbm affinity estimate (log intensity, higher = more binding, comparable within an allelic series); in the assay with HOXA4 [4] it was 12.5 upbm affinity estimate (log intensity, higher = more binding, comparable within an allelic series); with HOXA4 [8], 11 upbm affinity estimate (log intensity, higher = more binding, comparable within an allelic series); in the assay with ALX3 [9], 8.65 upbm affinity estimate (log intensity, higher = more binding, comparable within an allelic series).
Regarding GCTGCTCC, the binding signal was 9.76 upbm affinity estimate (log intensity, higher = more binding, comparable within an allelic series) with HOXA4 [1]; 9.74 upbm affinity estimate (log intensity, higher = more binding, comparable within an allelic series) with HOXA4 [2]; 9.39 upbm affinity estimate (log intensity, higher = more binding, comparable within an allelic series) with MSX2 [14]; 9.73 upbm affinity estimate (log intensity, higher = more binding, comparable within an allelic series) in the assay with HOXA4 [4]; 9.4 upbm affinity estimate (log intensity, higher = more binding, comparable within an allelic series) with MSX2 [15]; 9.41 upbm affinity estimate (log intensity, higher = more binding, comparable within an allelic series) in the assay with MSX2 [16]. Also, the binding signal with HOXA4 [8] was 9.78 upbm affinity estimate (log intensity, higher = more binding, comparable within an allelic series).
Take AGGGACGG: the binding signal is 9.81 upbm affinity estimate (log intensity, higher = more binding, comparable within an allelic series) with HOXA4 [1]; 9.83 upbm affinity estimate (log intensity, higher = more binding, comparable within an allelic series) with HOXA4 [2]; 9.6 upbm affinity estimate (log intensity, higher = more binding, comparable within an allelic series) in the assay with NKX2-6 [17]; 9.78 upbm affinity estimate (log intensity, higher = more binding, comparable within an allelic series) in the assay with HOXA4 [4]; 9.93 upbm affinity estimate (log intensity, higher = more binding, comparable within an allelic series) in the assay with HOXA4 [8].
With ACCCCCCG, the binding signal in the assay with HOXA4 [1] was 9.65 upbm affinity estimate (log intensity, higher = more binding, comparable within an allelic series); with HOXA4 [2], 9.8 upbm affinity estimate (log intensity, higher = more binding, comparable within an allelic series); with ALX3 [3] it was 7.72 upbm affinity estimate (log intensity, higher = more binding, comparable within an allelic series); with NKX2-6 [18] it was 9.16 upbm affinity estimate (log intensity, higher = more binding, comparable within an allelic series); with HOXA4 [4], 9.93 upbm affinity estimate (log intensity, higher = more binding, comparable within an allelic series); with ALX3 [5], 7.75 upbm affinity estimate (log intensity, higher = more binding, comparable within an allelic series). Moreover, the binding signal is 7.65 upbm affinity estimate (log intensity, higher = more binding, comparable within an allelic series) with ALX3 [6]; 9.07 upbm affinity estimate (log intensity, higher = more binding, comparable within an allelic series) with NKX2-6 [19]; 7.57 upbm affinity estimate (log intensity, higher = more binding, comparable within an allelic series) in the assay with ALX3 [7]; 9.7 upbm affinity estimate (log intensity, higher = more binding, comparable within an allelic series) with HOXA4 [8]; 7.73 upbm affinity estimate (log intensity, higher = more binding, comparable within an allelic series) in the assay with ALX3 [9].
Turning to ATAATGAG, the binding signal was 10.5 upbm affinity estimate (log intensity, higher = more binding, comparable within an allelic series) with HOXA4 [1]; 12.5 upbm affinity estimate (log intensity, higher = more binding, comparable within an allelic series) with HOXA2 [20]; 11.8 upbm affinity estimate (log intensity, higher = more binding, comparable within an allelic series) in the assay with HOXA4 [2]; 13.2 upbm affinity estimate (log intensity, higher = more binding, comparable within an allelic series) with HOXA2 [13]; 13.6 upbm affinity estimate (log intensity, higher = more binding, comparable within an allelic series) in the assay with HOXA4 [4]; 12.8 upbm affinity estimate (log intensity, higher = more binding, comparable within an allelic series) in the assay with VAX1 [21]. Also, the binding signal with VAX1 [22] was 12.6 upbm affinity estimate (log intensity, higher = more binding, comparable within an allelic series); in the assay with HOXA2 [23] it was 10.8 upbm affinity estimate (log intensity, higher = more binding, comparable within an allelic series); with HOXA4 [8], 11.2 upbm affinity estimate (log intensity, higher = more binding, comparable within an allelic series); with HOXA2 [24] it was 12.3 upbm affinity estimate (log intensity, higher = more binding, comparable within an allelic series); with VAX1 [25], 12.5 upbm affinity estimate (log intensity, higher = more binding, comparable within an allelic series).
Regarding GGGGCACC, the binding signal was 9.71 upbm affinity estimate (log intensity, higher = more binding, comparable within an allelic series) with HOXA4 [1]; 8.98 upbm affinity estimate (log intensity, higher = more binding, comparable within an allelic series) in the assay with HOXB6 [26]; 9.76 upbm affinity estimate (log intensity, higher = more binding, comparable within an allelic series) in the assay with HOXA4 [2]; 9.9 upbm affinity estimate (log intensity, higher = more binding, comparable within an allelic series) in the assay with HOXA4 [4]; 9.88 upbm affinity estimate (log intensity, higher = more binding, comparable within an allelic series) with HOXA4 [8]; 8.89 upbm affinity estimate (log intensity, higher = more binding, comparable within an allelic series) with HOXB6 [27].
